Measurements reported in PubChem BioAssay AID1259343 (VanderVen Lab, College of Veterinary Medicine, Cornell …, 2017).
The campaign covered roughly 6,200 compounds. About 2,900 (47%) were called active. So high a share suggests a set chosen from earlier hits. The list shows a part of the results. Unmarked numbers belong to inactive results. Rule as the data show it: active = inhibition above about 50%; inactive = the rest.

Assay: Mycobacterium tuberculosis growth inhibition, primary screen (AID 1259343)
Conditions: inhibition: at 10 µM, hits give high values; outcome: 10 uM

Compound	inhibition
CN(Cc1ccc(Cl)c(Cl)c1)C(=O)c1csc(-c2cccs2)n1	56.2% (active)
CCc1cc(=O)[nH]c(-n2nc(C)cc2NC(=O)/C=C/c2ccc3c(c2)OCO3)n1	100% (active)
Clc1ccc(Cn2ncc3c(N4CCN(c5cccc(Cl)c5)CC4)ncnc32)cc1	14.4%
CCOc1ccc(N2C(=O)C3N=NN(Cc4cc(C(=O)OC)ccc4OC)C3C2=O)cc1 (stereo unspecified)	-31.4%
Cn1c(=NN=C2CC3CC=CC23)sc2ccccc21 (stereo unspecified)	102% (active)
COc1cccc(-c2ccccc2NC(=O)C2CCN(Cc3cccc4cccnc34)CC2)c1	inactive
CCOc1ccc(OCCOc2ccccc2[N+](=O)[O-])cc1	97.3% (active)
Cc1nc(C(F)(F)F)ccc1C(=O)NC1CC2CC1C1CCCC21 (stereo unspecified)	32.9%
COc1ccc(C(=O)NC(C)c2ccc(Cl)cc2Cl)cc1 (stereo unspecified)	55.6% (active)
Cc1ccc(/C=C2\CNC/C(=C\c3ccc(C)cc3)C2=O)cc1	27.8%
Cc1cc(C)n(-c2nc(NC(C)C)nc(NC(C)(C)C)n2)n1	101% (active)
NC(=O)C1CCN(c2ccc(S(=O)(=O)C(F)(F)F)cc2)C1 (stereo unspecified)	-74.6%
O=C(NCc1ccc(F)cc1)c1c(O)nc2sccn2c1=O	59.5% (active)
O=c1ccc(-c2ccc(F)cc2)nn1Cc1cccc(C(F)(F)F)c1	35.1%
Cc1ccc2[nH]cc(-c3cccc(OCC(N)=O)c3)c2c1	72.6% (active)
COc1ccc(Nc2ncnc3c2cnn3Cc2ccc(C)cc2)cc1	23.5%
CCOC(=O)Cc1cc(=O)n2[nH]c(-c3ccccc3)c(-c3ccccc3)c2n1	40.6%
CN[C@H]1C[C@@H](N)[C@H](O)[C@@H](O[C@@H]2O[C@H](CO)[C@@H]3OC4(O[C@@H]3[C@@H]2O)O[C@H](C(N)CO)[C@H](O)[C@H](O)[C@H]4O)[C@@H]1O (stereo partly specified)	41.3%
OCc1sc(N2CCOCC2)nc1-c1ccccc1	89.7% (active)
O=C(Cc1coc(-c2ccccc2)n1)NC1CCCC1	21.1%
Cc1ccc(NS(=O)(=O)c2cc(Cl)cc(Cl)c2)cc1	88.4% (active)
O=C(CCCn1c(=O)oc2ccccc21)Nc1cccc(-c2ccsc2)c1	34.8%
CCc1noc(CSC2=Nc3ccccc3CS2)n1	23%
COc1cccc(-c2nc3ccc(-c4cccc(Cl)c4)cn3c2CN2CCNCC2)c1	23.2%
Clc1ccc(-c2noc(CN3CCCN(c4ncccn4)CC3)n2)cc1	77.6% (active)
CC(=NNC(=O)c1cc(C)oc1C)c1ccc2c(c1)Nc1ccccc1S2	47.6%

Compound	inhibition
Cc1cc(N)n(CC(=O)NCCn2c(C)cc3ccccc32)n1	-1.16%
Cc1c(C(=O)NC(C)c2cccc(Cl)c2)oc2c1C(=O)CCC2 (stereo unspecified)	1.37%
COC(=O)c1cnc(Nc2nc(C(N)Cc3ccc(Cl)cc3)cs2)nc1C(F)(F)F (stereo unspecified)	85.1% (active)
CC(C)OC(=O)c1cn(-c2ccc(F)cc2)c(=O)c2ccccc12	80.8% (active)
CC1CN(c2ccc(C(=O)NC(c3ccccc3)c3ccc(Cl)cc3)cn2)CCN1 (stereo unspecified)	33.2%
Cc1c(C(=O)NC2CCCCC2)oc2ccccc12	90.9% (active)
Cc1ccccc1-c1nc(CN2CCN(c3ncc4ccccc4n3)CC2)c(C)o1	20.3%
O=C(NS(=O)(=O)c1cncc(Br)c1)c1ccc(OC(F)(F)F)cc1	18.9%
Cc1cc(=O)[nH]c(-n2nc(C)cc2NC(=O)c2ccc(C)c(C)c2)n1	100% (active)
C=CCn1c2ccc(Br)cc2c2nc3ccccc3nc21	-22.9%
O=C(CCl)N1CCN(c2cccc(Cl)c2)CC1	79.1% (active)
O=c1oc2ccc(O)cc2s1	83.8% (active)
Cc1cccc(Nc2ccc(NCCNS(=O)(=O)c3ccc(F)cc3)nn2)n1	30.2%
Cc1[nH]n(-c2ccccc2)c(=O)c1N=Nc1c(C)n(C)n(-c2ccccc2)c1=O	94.3% (active)
c1ccc(-c2nc3c(ccc4ccccc43)[nH]2)cc1	89.8% (active)
COc1ccc(COc2ccc(Cl)cc2C(N)=O)cc1F	27.6%
Cc1cc(=O)n2[nH]cc(-c3ccc(Cl)cc3)c2n1	-30.9%
O=C(c1ccc(-c2ccc(O)cc2)nc1)N1CCC(CCc2ccccc2)CC1	83.7% (active)
N#Cc1ccc(/C=C/C(=O)N2CCN(Cc3ccc(Br)s3)CC2)cc1	28.6%
Cc1cccc(-c2cccc(CNC(=O)c3ccc(=O)[nH]n3)c2)c1	18.8%
CC(NC(=O)C=Cc1cccs1)C1CC2CCC1C2 (stereo unspecified)	36.7%
CCCC(C)C1(CC)C(=O)NC(=S)NC1=O (stereo unspecified)	32.6%
CC(=O)c1ccc(OC(=O)COc2ccc(Oc3ccc(C)cc3)cc2)cc1	88.7% (active)
CC1CCC(NC(=O)c2ccc(Br)o2)CC1 (stereo unspecified)	25.1%
CCOc1ccc(Nc2ncnc3c2nnn3C)cc1	16.3%
CC(C)(C)C(=O)Nc1nc(-c2cccc(Br)c2)cs1	57.1% (active)

Compound	inhibition
COc1ccccc1/C=C/C=C1N=C(/C=C/c2ccc(C)cc2)OC\1=O	81.8% (active)
N#CC1(c2ccccc2)CCC2(CC1)N=C(N)Nc1nc3cc4c(cc3n12)OCCCO4 (stereo unspecified)	45.8%
Cc1ccc(CN(C)C(=O)c2cc(C(C)C)[nH]n2)o1	69.9% (active)
O=[N+]([O-])c1ccc(NS(=O)(=O)c2ccc(Br)cc2)cc1	58.1% (active)
O=C1C(=Cc2ccc(N3CCCCC3)cc2)COc2ccccc21	53% (active)
COC(=O)Nc1cccc(C(=O)N2CCC(C)C3CCCCC32)c1 (stereo unspecified)	27.1%
Cc1cc(Cl)cc(C)c1OCC(=O)NNc1ccc(F)cc1	96.3% (active)
Clc1ccc(Sc2ncccn2)cc1	2.73%
NC(=O)c1ccc(C(=O)N2CCC(=Cc3ccccc3)CC2)cc1	-6.19%
c1ccc(-c2cc(NCCCn3ccnc3)n3ncc(-c4ccccc4)c3n2)cc1	-16.1%
O=C(NN=C1C(=O)c2cccc3cccc1c23)NC1CCCCC1	-1.18%
COc1ccc(N2C(=O)C3N=NN(Cc4ccccc4)C3C2=O)cc1Cl (stereo unspecified)	20.8%
CCCc1cc(=O)[nH]c(-n2nc(C)cc2NC(=O)c2ccc(OC)c(OC)c2)n1	102% (active)
NC(=S)Nc1ccc(F)c(Cl)c1	4.04%
Clc1ccccc1C1CCN(Cc2nc(-c3cccs3)no2)C1 (stereo unspecified)	96.1% (active)
Cc1nn(C)cc1CN(C)C(=O)c1cccc(Cl)c1	101% (active)
COC(=O)C(C)Sc1ncnc2c1nnn2-c1ccc(OC)cc1 (stereo unspecified)	72.2% (active)
O=C(Cc1ccccc1Cl)NCc1cc(F)cc(F)c1	24%
CCc1ccccc1Nc1nnc(SCC(=O)NC(C)C)s1	102% (active)
CCCc1cc(=O)[nH]c(-n2nc(C)cc2NC(=O)CCc2ccc(OC)cc2)n1	101% (active)
Cc1cc2c(F)ccc(C)c2nc1N1CCC(O)(C(=O)O)CC1	86% (active)
Clc1ccc(Cn2ncc3c(N4CCCCC4)ncnc32)cc1	67.1% (active)
O=C(NCc1ccco1)c1cc(-c2cccs2)on1	35.1%
CCOc1ccc(Br)c(C=Nc2ccc3oc(=O)ccc3c2)c1O	81.3% (active)
CCCCN=C1NN=C(C23CC4CC(CC(C4)C2)C3)C(C)S1 (stereo unspecified)	82.7% (active)
O=C1NC(=S)SC1=Cc1ccccc1OC(F)F	81.1% (active)

Compound	inhibition
CSC(Nc1ccc(Br)cc1)=C(C#N)C#N	101% (active)
O=C(c1ccc2c(c1)CCO2)N1CCOC(c2ccc(Cl)c(Cl)c2)C1 (stereo unspecified)	7.26%
O=C(Cc1cnn(-c2ccccc2)c1)NCC1CCCCC1	45%
Cc1cc(NCCCn2ccnc2)n2ncc(-c3ccc(Cl)cc3)c2n1	95.2% (active)
Fc1cc(F)cc(-c2cncc(COc3ccc(F)cc3F)c2)c1	59.7% (active)
CCCn1nc(C)c(CNc2ccc(Br)cc2)c1C	20%
COc1ccc(CC(=O)N2CCC(c3nc(-c4ccc(Cl)cc4F)no3)CC2)cc1	89% (active)
CCOc1ccc(CSc2n[nH]c(-c3ccccn3)n2)nc1	99.6% (active)
COc1ccc(-c2c(NC(=O)c3ccco3)oc3c(C)cccc3c2=O)cc1	19.2%
Cc1ccc(NS(=O)(=O)c2ccc(C)c(F)c2)c(C(=O)O)c1	8.32%
CN(C)CCCOc1ccc(-c2nnc3ccc(-c4cccc(Oc5ccccc5)c4)cn23)cc1	66.5% (active)
COc1ccc(C2C=C(c3ccc(Cl)cc3)Nc3nnnn32)cc1 (stereo unspecified)	7.81%
c1nc(Nc2ccc3c(c2)OCCO3)c2c3c(sc2n1)CCCC3	-26.9%
Oc1ccc(C2=CCN(c3nnc(Br)s3)CC2)cc1	95.1% (active)
O=C(CN1CCCCCC1)Nc1ccc(C(F)(F)F)cc1	71.2% (active)
Clc1cncc(Oc2ccc3c(C4CC4)noc3n2)c1	78.7% (active)
COc1cccc(NC(=O)N2CCc3nc(Nc4cc(Cl)cc(Cl)c4)ncc3C2)c1	33.2%
CCc1ccc(CNC(=O)c2ccc(Cl)s2)s1	45%
O=C(C[P+](c1ccccc1)(c1ccccc1)c1ccccc1)C12CC3CC(CC(C3)C1)C2	95.7% (active)
COc1cccc(-c2nnn(CCOc3ccccc3F)n2)c1	77.6% (active)
Fc1ccc(C2=NN3C(C2)c2ccccc2OC3c2ccncc2)cc1 (stereo unspecified)	14%
Brc1ccccc1C1N=C(c2ccccc2)NO1 (stereo unspecified)	67.1% (active)
CCC(C)(C)NS(=O)(=O)c1ccc(Cl)c(Cl)c1	82.7% (active)
